These results are taken from PubChem BioAssay (EPA / NIEHS).

What all share (settings): mRNA level, 48 h; actives raise or lower the signal
Read-out in assay [1]: Insulin-like growth factor-binding protein 1 (IGFBP1), IGFBP1 (gene 3484)
Put plainly: LTEA_HepaRG_IGFBP1: Life Technologies and Expression Analysis (LTEA) Assay for Insulin-like growth factor-binding protein 1 (IGFBP1) using HepaRG (AID 2283508). The procedure, abridged:
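Differentiated human HepaRG cells in serum-free induction medium were exposed in duplicate for 48 h to eight concentrations, top 100 uM with half-log dilutions, in 0.5% DMSO. Transcript levels came from qRT-PCR normalised to ACTB, GAPDH and POLR2A, fitted bidirectionally against DMSO.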

Read-out in assay [2]: Interleukin 6 (IL6), IL6 (gene 3569)
In words: LTEA_HepaRG_IL6: Life Technologies and Expression Analysis (LTEA) Assay for Interleukin 6 (IL6) using HepaRG (AID 2283509). In a few lines: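 HepaRG cells exposed in duplicate for 48 h to eight half-log concentrations, top 100 uM, in 0.5% DMSO serum-free induction medium. mRNA measured by qRT-PCR, normalized to ACTB, GAPDH and POLR2A. Bidirectional fit versus DMSO.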

Read-out in assay [3]: Interleukin 6 Receptor (IL6R), IL6R (gene 3570)
In words: LTEA_HepaRG_IL6R: Life Technologies and Expression Analysis (LTEA) Assay for Interleukin 6 Receptor (IL6R) using HepaRG (AID 2283510). The procedure, abridged:
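Concentration-response in human liver HepaRG cells: eight concentrations from 100 uM downward by half-logs, 48 h exposure, 0.5% DMSO vehicle. IL6R mRNA change measured by qRT-PCR and fitted in both directions relative to vehicle.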

Read-out in assay [4]: Potassium channel subfamily K member 1 (KCNK1), KCNK1 (gene 3775)
Put plainly: LTEA_HepaRG_KCNK1: Life Technologies and Expression Analysis (LTEA) Assay for Potassium channel subfamily K member 1 (KCNK1) using HepaRG (AID 2283511). The procedure, abridged: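 Differentiated HepaRG cells, 48 h exposure in serum-free induction medium with 0.5% DMSO; 8 concentrations, half-log from 100 uM, duplicate. KCNK1 mRNA by qRT-PCR, normalized to ACTB, GAPDH, POLR2A; bidirectional fit vs DMSO.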

Read-out in assay [5]: Keratin 19 (KRT19), KRT19 (gene 3880)
Put plainly: LTEA_HepaRG_KRT19: Life Technologies and Expression Analysis (LTEA) Assay for Keratin 19 (KRT19) using HepaRG (AID 2283512). In a few lines: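 Differentiated human HepaRG cells, plated 48 h, were exposed in duplicate for 48 h in serum-free induction medium to eight half-log concentrations up to 100 uM in 0.5% DMSO. KRT19 mRNA was quantified by qRT-PCR, normalized to ACTB, GAPDH and POLR2A, and fitted bidirectionally versus DMSO.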

Read-out in assay [6]: JUN Transcription Factor, JUN (gene 3725)
Put plainly: LTEA_HepaRG_JUN: Life Technologies and Expression Analysis (LTEA) Assay for JUN Transcription Factor using HepaRG (AID 2283513). In a few lines:
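Human HepaRG liver cells receive test chemicals in 0.5% DMSO for 48 h across an eight-point range topping at 100 uM. Expression changes in JUN are scored in both directions against the DMSO vehicle.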

Read-out in assay [7]: Lipase C (LIPC), LIPC (gene 3990)
Put plainly: LTEA_HepaRG_LIPC: Life Technologies and Expression Analysis (LTEA) Assay for Lipase C (LIPC) using HepaRG (AID 2283514). In a few lines: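 HepaRG cells, 48 h after plating, treated in duplicate for 48 h in serum-free induction medium over 8 half-log concentrations from 100 uM, 0.5% DMSO. LIPC mRNA by TaqMan qRT-PCR normalized to ACTB/GAPDH/POLR2A; bidirectional fit versus DMSO.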

Read-out in assay [8]: Lipoprotein lipase (LPL), LPL (gene 4023)
In words: LTEA_HepaRG_LPL: Life Technologies and Expression Analysis (LTEA) Assay for Lipoprotein lipase (LPL) using HepaRG (AID 2283515). The procedure, abridged:
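Differentiated HepaRG cells, plated 48 h, then exposed 48 h in serum-free induction medium to 8 concentrations (top 100 uM, half-log steps) in 0.5% DMSO, duplicate. LPL mRNA measured by qRT-PCR, normalized to ACTB, GAPDH and POLR2A.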

Read-out in assay [9]: MicroRNA 122 (MIR122), gene 406906
In words: LTEA_HepaRG_MIR122: Life Technologies and Expression Analysis (LTEA) Assay for MicroRNA 122 (MIR122) using HepaRG (AID 2283516). Note: the transcript read is the microRNA miR-122. The procedure, abridged: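 HepaRG, 48 h exposure, 8-pt half-log from 100 uM, 0.5% DMSO; TaqMan qRT-PCR; bidirectional fit vs DMSO.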

Read-out in assay [10]: matrix metalloproteinase-10 (MMP10), MMP10 (gene 4319)
In words: LTEA_HepaRG_MMP10: Life Technologies and Expression Analysis (LTEA) Assay for matrix metalloproteinase-10 (MMP10) using HepaRG (AID 2283517). The procedure, abridged: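 Differentiated HepaRG cells in serum-free induction medium exposed 48 h in duplicate to 8-point half-log series up to 100 uM in 0.5% DMSO. mRNA quantified by qRT-PCR, normalised to ACTB, GAPDH, POLR2A; bidirectional fit versus DMSO.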

Read-out in a further assay: MYC, MYC (gene 4609)
Put plainly: LTEA_HepaRG_MYC: Life Technologies and Expression Analysis (LTEA) Assay for MYC using HepaRG (AID 2283518). In a few lines: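 Differentiated human HepaRG cells, plated 48 h then switched to serum-free induction medium, were exposed in duplicate for 48 h to 8-point half-log series up to 100 uM in 0.5% DMSO. MYC mRNA measured by qRT-PCR, normalized to ACTB/GAPDH/POLR2A.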

Read-out in assay [11]: matrix metalloproteinase-3 (MMP3), MMP3 (gene 4314)
In words: LTEA_HepaRG_MMP3: Life Technologies and Expression Analysis (LTEA) Assay for matrix metalloproteinase-3 (MMP3) using HepaRG (AID 2283519). The procedure, abridged: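 HepaRG cells (~100,000/well) in serum-free induction medium were dosed in duplicate for 48 h with an 8-point half-log series from 100 uM, 0.5% DMSO. MMP3 mRNA was quantified by Fluidigm TaqMan qRT-PCR, normalized to three housekeeping genes.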

Read-out in assay [12]: Paternally Expressed 10 (PEG10), PEG10 (gene 23089)
In words: LTEA_HepaRG_PEG10: Life Technologies and Expression Analysis (LTEA) Assay for Paternally Expressed 10 (PEG10) using HepaRG (AID 2283520). The procedure, abridged:
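Chemicals tested on HepaRG cells for 48 h, highest concentration 100 uM. PEG10 expression assessed by qRT-PCR relative to DMSO control.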

Read-out in assay [13]: Nuclear factor NF-kappa-B p105 subunit (Homo sapiens) (UniProt P19838)
In words: LTEA_HepaRG_NFKB1: Life Technologies and Expression Analysis (LTEA) Assay for Nuclear Factor Kappa B Subunit 1 (NFKB1) using HepaRG (AID 2283521).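 Note: TaqMan qRT-PCR transcript normalised to ACTB GAPDH and POLR2A housekeeping genes.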 The procedure, abridged:
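Differentiated human HepaRG cells were exposed for 48 h in serum-free induction medium to eight concentrations (top 100 uM, half-log steps, 0.5% DMSO), in duplicate. NFKB1 mRNA was measured by TaqMan qRT-PCR, normalized to ACTB/GAPDH/POLR2A, and fitted bidirectionally against DMSO.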

Read-out in assay [14]: Protein phosphatase 2A (PPP2R4), PTPA (gene 5524)
Put plainly: LTEA_HepaRG_PPP2R4: Life Technologies and Expression Analysis (LTEA) Assay for Protein phosphatase 2A (PPP2R4) using HepaRG (AID 2283522). The procedure, abridged:
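Gene-expression endpoint in HepaRG hepatic cells: 48 h treatment across eight half-log concentrations up to 100 uM in 0.5% DMSO. PPP2R4 mRNA by qRT-PCR, normalized to three endogenous control genes.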

Read-out in assay [15]: Phosphatase and tensin (PTEN), PTEN (gene 5728)
In words: LTEA_HepaRG_PTEN: Life Technologies and Expression Analysis (LTEA) Assay for Phosphatase and tensin (PTEN) using HepaRG (AID 2283523). The procedure, abridged: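 HepaRG cells, 48 h after plating, exposed in duplicate for 48 h in serum-free induction medium to 8 half-log concentrations up to 100 uM (0.5% DMSO). PTEN mRNA by qRT-PCR, normalized to ACTB, GAPDH, POLR2A; bidirectional fit versus DMSO.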

Read-out in assay [16]: solute carrier (SLC22A1), SLC22A1 (gene 6580)
In words: LTEA_HepaRG_SLC22A1: Life Technologies and Expression Analysis (LTEA) Assay for solute carrier (SLC22A1) using HepaRG (AID 2283524). In a few lines:
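Differentiated human HepaRG cells in serum-free induction medium, exposed 48 h in duplicate to 8-point half-log series from 100 µM top in 0.5% DMSO. SLC22A1 mRNA by TaqMan qRT-PCR normalized to ACTB, GAPDH, POLR2A; bidirectional fit versus DMSO.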

Read-out in assay [17]: Pyruvate Dehydrogenase Kinase 4 (PDK4), PDK4 (gene 5166)
Put plainly: LTEA_HepaRG_PDK4: Life Technologies and Expression Analysis (LTEA) Assay for Pyruvate Dehydrogenase Kinase 4 (PDK4) using HepaRG (AID 2283525). The procedure, abridged: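 HepaRG cells plated 48 h, then switched to serum-free induction medium and exposed in duplicate for 48 h to 8 half-log concentrations from 100 uM in 0.5% DMSO. PDK4 mRNA measured by qRT-PCR, normalized to ACTB, GAPDH and POLR2A; bidirectional fit versus DMSO.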

Read-out in assay [18]: NAD(P)H dehydrogenase [quinone] 1 (NQO1), NQO1 (gene 1728)
In words: LTEA_HepaRG_NQO1: Life Technologies and Expression Analysis (LTEA) Assay for NAD(P)H dehydrogenase [quinone] 1 (NQO1) using HepaRG (AID 2283526). In a few lines:
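Human HepaRG hepatic cells received chemicals for 48 h in serum-free induction medium with 0.5% DMSO, up to 100 uM. Expression was assessed by TaqMan qRT-PCR against housekeeping controls and fitted bidirectionally against DMSO.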

Read-out in assay [19]: Nuclear factor erythroid 2-related factor 2 (Homo sapiens) (UniProt Q16236)
Put plainly: LTEA_HepaRG_NFE2L2: Life Technologies and Expression Analysis (LTEA) Assay for Nuclear factor erythroid 2-related factor 2 (NFE2L2) Transcription Factor using HepaRG (AID 2283527).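 Note: TaqMan qRT-PCR transcript level normalised to ACTB GAPDH and POLR2A housekeeping genes.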 The procedure, abridged:
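Differentiated human HepaRG cells, serum-free induction medium, exposed 48 h in duplicate to eight half-log concentrations up to 100 uM in 0.5% DMSO. NFE2L2 mRNA by Fluidigm TaqMan qRT-PCR, normalised to ACTB, GAPDH, POLR2A; bidirectional change versus DMSO.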

The source made the active and inactive calls. Rule for the calls: active = hit-call score of the fitted dose curve at least 0.9, where 1 is the maximum; inactive = score below 0.9.

Chain of Nuclear factor NF-kappa-B p105 subunit (Homo sapiens) (P19838 whole entry, looked up): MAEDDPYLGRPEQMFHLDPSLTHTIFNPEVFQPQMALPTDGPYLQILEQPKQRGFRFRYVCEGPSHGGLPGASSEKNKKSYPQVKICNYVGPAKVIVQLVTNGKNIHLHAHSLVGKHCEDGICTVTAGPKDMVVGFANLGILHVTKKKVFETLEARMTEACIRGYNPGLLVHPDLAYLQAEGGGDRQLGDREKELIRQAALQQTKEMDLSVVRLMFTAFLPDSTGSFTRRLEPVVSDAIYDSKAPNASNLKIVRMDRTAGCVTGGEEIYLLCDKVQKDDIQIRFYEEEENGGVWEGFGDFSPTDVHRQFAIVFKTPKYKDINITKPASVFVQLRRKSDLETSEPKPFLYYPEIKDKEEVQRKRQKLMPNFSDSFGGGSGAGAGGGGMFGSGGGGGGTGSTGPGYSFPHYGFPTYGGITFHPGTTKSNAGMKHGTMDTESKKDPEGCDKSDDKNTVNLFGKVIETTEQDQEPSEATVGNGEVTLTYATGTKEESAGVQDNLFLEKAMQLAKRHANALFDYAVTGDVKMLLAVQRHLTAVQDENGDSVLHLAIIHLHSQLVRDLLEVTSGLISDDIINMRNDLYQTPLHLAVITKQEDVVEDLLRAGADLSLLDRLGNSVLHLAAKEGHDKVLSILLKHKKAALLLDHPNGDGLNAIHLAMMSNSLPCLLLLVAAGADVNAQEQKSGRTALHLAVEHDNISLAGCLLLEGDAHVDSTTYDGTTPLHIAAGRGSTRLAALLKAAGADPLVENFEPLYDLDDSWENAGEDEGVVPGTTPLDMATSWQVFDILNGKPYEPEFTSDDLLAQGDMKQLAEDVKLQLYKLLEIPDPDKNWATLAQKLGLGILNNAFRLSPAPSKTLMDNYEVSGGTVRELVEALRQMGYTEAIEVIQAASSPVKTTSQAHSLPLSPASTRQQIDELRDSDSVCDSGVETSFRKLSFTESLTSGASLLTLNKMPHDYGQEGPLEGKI
Chain of Nuclear factor erythroid 2-related factor 2 (Homo sapiens) (Q16236 whole entry, looked up): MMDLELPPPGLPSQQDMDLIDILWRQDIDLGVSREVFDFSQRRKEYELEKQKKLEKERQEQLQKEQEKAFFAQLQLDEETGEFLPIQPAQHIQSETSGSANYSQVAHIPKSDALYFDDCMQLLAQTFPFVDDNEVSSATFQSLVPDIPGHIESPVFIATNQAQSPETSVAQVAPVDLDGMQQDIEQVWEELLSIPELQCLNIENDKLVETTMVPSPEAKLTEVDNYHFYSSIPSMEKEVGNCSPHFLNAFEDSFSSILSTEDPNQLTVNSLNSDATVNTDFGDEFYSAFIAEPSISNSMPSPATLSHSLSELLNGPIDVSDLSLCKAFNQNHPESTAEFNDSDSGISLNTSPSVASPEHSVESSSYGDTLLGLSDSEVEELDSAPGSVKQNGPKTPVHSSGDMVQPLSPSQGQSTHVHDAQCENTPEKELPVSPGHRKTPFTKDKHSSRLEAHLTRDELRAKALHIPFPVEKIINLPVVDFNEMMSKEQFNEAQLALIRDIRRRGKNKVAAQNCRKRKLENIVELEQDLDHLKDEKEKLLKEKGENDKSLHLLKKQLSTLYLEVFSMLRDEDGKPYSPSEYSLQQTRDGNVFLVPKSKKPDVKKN

`CCCCCCCCCc1ccc(O)cc1`: the compound was classed as inactive in [1], in assay [2], in assay [3], in [4], in assay [5] and in assay [6]. The outcome in assay [7] is “inactive”; in [8], “inactive”; in [9], “inactive”; in assay [10], “inactive”; with MYC, MYC (gene 4609), “inactive”; in assay [11], “inactive”. The outcome in [12], in assay [13], in assay [14], in assay [15], in assay [16] and in [18] was inactive. The AC50 in [17] is 63.2 µM (active).

Regarding `O=C(N[C@H]1CN2CCC1CC2)c1cc2ccoc2cn1`, the call in assay [1], in [2], in assay [3], in assay [4], in assay [5] and in [6] was inactive. In addition, the outcome was “inactive” in [7]; “inactive” in [8]; “inactive” in assay [9]; “inactive” in assay [10]; “inactive” in the assay with MYC, MYC (gene 4609); “inactive” in assay [11]. The compound was called inactive in [12], in [13], in assay [14], in assay [15], in assay [16] and in assay [17]. Further, the compound was called inactive in [18] and in assay [19].

On to `C=CC(=O)NCNC(=O)C=C`, for which the outcome in assay [1], in [3], in [4], in assay [5], in assay [6] and in assay [7] was inactive. Also, the outcome was “inactive” in assay [8]; “inactive” in assay [9]; “inactive” in assay [10]; “inactive” in the assay with MYC, MYC (gene 4609); “inactive” in [11]; “inactive” in assay [12]. Besides, the compound was called inactive in assay [13], in [14], in assay [15], in [17] and in [18]. In addition, the results for the AC50 in assay [2] and in assay [16] were 50 µM (active) and 30.6 µM (active), respectively.
